# Source: PubChem BioAssay (National Center for Advancing Translational Sciences (NCATS))
# A selection: hits, their analogues and other compounds. The true share with any hit is near 8%.
# HT1080 IDH1KD tx: HT-1080 IDH1 knockdown cell toxicity (counter line); HT-1080 IDH1 knockdown viability, ATP luminescence, 48 h; Potency, µM (doses to about 46.1 µM), for the others: at the highest dose activity, negative = toxicity, hits mostly cytotoxic; 360,000 tested, 2% active; AID 686971;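 also: 0% = DMSO wells and -100% = cell-free medium wells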
#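 Viability of IDH1-knockdown HT-1080 fibrosarcoma cells was assessed by CellTiter-Glo after 48 h at 37 °C with titrated compound; concentration-effect curves were classified by fit quality and response size.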
# KB-V1 cytotox: kills drug-selected multidrug resistant KB-V1 cells; KB-V1 MDR cells viability, CellTiter-Glo, 72 h; Potency, µM (doses to about 46.1 µM), usual class: cytotoxic; 400,000 tested, 3.4% active; AID 1347076; also: % is scaled to controls: 0 for no effect and ±100 for the full control effect; nearly all actives have a fitted effect of over 60% in size
#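 Cytotoxicity toward P-gp-expressing KB-V1 cells was determined as loss of CellTiter-Glo luminescence after 72 h at 37 degrees C. Compounds were tested in quantitative HTS format across a concentration range, with curves fitted to normalized data.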
# MCF10A rereplic: induces DNA re-replication in MCF 10a normal breast cells. MCF 10A DNA re-replication, Hoechst nuclear intensity, 48 h. Potency, µM (doses to about 46.1 µM), for the others: at the highest dose activity, positive = re-replication, most hits filed as activators. 350,000 tested, 2.9% active. AID 624296; also: % of control where 0% means no effect; nearly all actives have a fitted effect of over 50% in size
# HT1080-NT tox: kills 2HG-producing HT-1080-NT fibrosarcoma cells. 360,000 tested, 1.6% active. HT-1080-NT fibrosarcoma viability, CellTiter-Glo ATP luminescence, 48 h. Potency, µM (series often up to 46.1 µM), without a hit: at the top dose activity, negative = less viability, hits mostly cytotoxic;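 also: NT is the 2HG producing partner of a matched IDH1 knockdown line; 0% = DMSO-treated cells and -100% = media-only wells without cells; nearly all actives have a fitted effect of over 55% in size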
#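 Toxicity toward the 2HG-producing NT line was scored as %Activity, normalised to DMSO and no-cell wells, from CellTiter-Glo luminescence after 48 hours' treatment.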
# KB-3-1 cytotox: KB-3-1 parental cell cytotoxicity. Potency, µM (titrated, usually from 46.1 µM), hits mostly cytotoxic. 400,000 tested, 1.4% active. AID 1347075. KB-3-1 viability, CellTiter-Glo ATP luminescence, 72 h; also: % is scaled to controls: 0 for no effect and ±100 for the full control effect; nearly all actives have a fitted effect of over 60% in size
#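 Cytotoxicity in the drug-sensitive parental line KB-3-1 was scored as loss of CellTiter-Glo luminescence following 72 h incubation with compound. Values come from curve fitting of normalized concentration-response data.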
# SW480 rerep: induces DNA re-replication in SW480 colon adenocarcinoma cells; SW480 DNA re-replication, Hoechst DNA content imaging, 48 h; Potency, µM (doses to about 46.1 µM), without a hit: top-dose re-replication activation, hits mostly activators; 340,000 tested, 1.8% active; AID 624297; also: % of control where 0% means no effect; nearly all actives have a fitted effect of over 55% in size
#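 DNA re-replication was detected as more nuclei of elevated Hoechst intensity after 48 hr exposure to compound (23 nL pinned per well of 250 cells).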
# * hit, by the source's call; i = inactive; u = inconclusive; x = not tested or not shown. Calls follow the shape of the dose curve; as a rule, active = well fitted curve in the direction sought with a large enough effect; inconclusive = small, poorly fitted or top-dose-only effect, or another doubt; inactive = no such curve, though single readings can be large; an effect the other way counts as inactive or inconclusive. Potency is read from the fitted curve at half-maximal effect.
SMILES,HT1080 IDH1KD tx,KB-V1 cytotox,MCF10A rereplic,HT1080-NT tox,KB-3-1 cytotox,SW480 rerep
O=C(C1=C[C@H](c2csc3ccccc23)C[C@H](OCc2ccc(CO)cc2)O1)N1CCCCCCC1,-22%,i,23µM*,-22%,i,1%
CC(=O)Nc1cc2c(cc1[N+](=O)[O-])-c1ccccc1C2=NO,u,i,-1%,4%,u,0%
COc1ccnc(Oc2ccc(F)cc2)c1C(=O)N/C=N/OCc1ccc(Cl)cc1Cl,0%,u,u,-5%,i,2.3µM*
OC(COc1cccc2ccccc12)CN1CCN(c2cccc(Cl)c2)CC1 (configuration not stated),-3%,i,26µM*,-16%,i,14%
Cn1nc(-c2ccc(Cl)cc2)c2cc(C(=O)NC3CC3)sc21,-9%,u,6.5µM*,-7%,i,u
COc1ccccc1NC(=O)NNC(=O)c1ccc2c(c1)NC(=O)C(C)(C)O2,u,i,u,u,u,u
COCCCNC(=S)NCCNc1nc2c(C)c(C)ccc2cc1C#N,1%,u,23µM*,-17%,i,u
CCOC(=O)N1CCC(N2CC34C=CC(O3)C(C(=O)Nc3ccc(OCC)cc3)C4C2=O)CC1 (configuration not stated),u,i,2%,-6%,u,-9%
CCCn1c(CN(C)Cc2ccccc2)nc2c1c(=O)n(C)c(=O)n2C,-18%,u,8%,-16%,i,2%
Cc1ccccc1-c1cc(=O)c2c(O)cccc2o1,8%,i,-10%,7%,u,-9%
CCOC(=O)C1=C(CC)Nc2ccccc2N/C1=N\S(=O)(=O)c1ccc2ccccc2c1,15µM*,i,u,18µM*,i,22%
Cc1ccc(C2Nc3ccc4ccccc4c3C3=C2C(=O)CC(C)(C)C3)o1 (configuration not stated),u,10µM*,u,-18%,i,u
Cc1ccc(N/C(=N/S(=O)(=O)c2cccs2)c2ccccc2)c(C)c1,-30%,9.2µM*,u,u,u,u
c1ccc(COc2cccc(-c3cc4nc(NCc5cccs5)ccn4n3)c2)cc1,7.3µM*,u,x,u,u,x
CCOC(=O)N1CCN(c2ncc3c(n2)CC(c2ccccc2O)CC3=O)CC1 (configuration not stated),x,18µM*,x,x,u,x
CCOc1ncccc1C(=O)Nc1ccc2c(c1)OCO2,-11%,u,18%,0%,u,-2%
Cc1c(C=Nc2ccc(S(=O)(=O)N(C)C)cc2)c(O)[nH]c(=O)c1C#N,19%,i,13%,3%,i,2%
O=C(N/N=C/c1cccc2nccnc12)c1ccncc1,u,i,10%,-23%,i,u
CCn1c(SCC(=O)N/N=C/c2cc(OC)c(OC)c(OC)c2)nc2ccccc21,-8%,i,5%,-2%,i,1%
CSc1nc2ccc(S(=O)(=O)N3CCCCC3)cc2s1,2%,u,-1%,5%,u,-7%
CC(C)Cc1cc(CNC(=O)C2CCC(=O)N(CCc3cccc(F)c3)C2)on1 (configuration not stated),7%,i,-2%,-3%,i,-10%
C=CCNC(=O)/C(=C/c1ccccc1OCC)NC(=O)c1ccccc1,9%,12µM*,-67%,4%,i,1%
O=C(CCN1C(=O)/C(=C/c2ccccc2F)SC1=S)NCCCn1ccnc1,0%,i,21µM*,1%,i,-6%
CCOc1cc(N2CCOCC2)c(OCC)cc1NC(=O)CN1CCC(Cc2ccccc2)CC1,0%,i,u,-1%,i,-13%
Cc1cc2nc(Sc3c([N+](=O)[O-])nc(C)n3Cc3ccccc3)[nH]c2cc1C,u,i,21µM*,u,u,u
SMILES,HT1080 IDH1KD tx,KB-V1 cytotox,MCF10A rereplic,HT1080-NT tox,KB-3-1 cytotox,SW480 rerep
OCC1(Cc2cccc(Cl)c2)CCCN(Cc2ccc(F)c(F)c2)C1 (configuration not stated),26µM*,i,u,-29%,i,-73%
CCOc1ccc(-c2cc3c(=O)n(Cc4nc(-c5ccc(OC(C)C)cc5)oc4C)ccn3n2)cc1Cl,x,i,x,x,i,x
c1ccc(-c2cc(-c3ccncc3)nc3ccc4ccccc4c23)cc1,-30%,u,15µM*,u,i,u
Cc1ccc2c(CC(=O)NCc3ccco3)coc2c1C,7.3µM*,5.8µM*,12µM*,5.2µM*,7.3µM*,u
C=CCn1c(SCC(=O)Nc2sccc2C(N)=O)nc2ccc(Cl)cc2c1=O,u,u,26%,u,u,2%
COc1cccc(N2C(N)=NC(N)=NC2(C)C)c1,2.3µM*,i,u,6.5µM*,u,-1%
CCNC(=O)c1cc2c(c(-c3cccc(-c4ccccc4F)c3)n1)[C@@H](CCO)N(C(=O)CC)C2,-8%,u,x,-6%,i,x
COc1ccccc1NC(=O)Cn1c(=O)n(Cc2ccccc2)c(=O)c2ccccc21,x,i,x,x,i,x
O=C(NCCN1CCC(n2c(=O)[nH]c3ccccc32)CC1)c1ccc(OC(F)(F)F)cc1,u,i,x,u,i,x
O=C(NCC(c1cccs1)N1CCOCC1)c1ccc(Br)o1 (configuration not stated),16µM*,u,u,u,u,8.2µM*
O=C(Nc1ccccc1-c1ccccc1NC(=O)c1ccco1)c1ccco1,-2%,i,18%,-7%,i,10%
O=C(CSc1nncn1-c1ccccc1)Nc1cc(Cl)cc(Cl)c1,11%,i,0%,5%,i,-3%
CC(C)C(OC(=O)CN1C(=O)COc2ccccc21)C(=O)NC1CCCCC1 (configuration not stated),7%,u,11%,23%,i,-1%
COc1ccc(C(=O)Nc2ccccc2C(=O)N/N=C/c2cccc3ccccc23)cc1,18µM*,u,6%,18µM*,u,14%
CCOCCCNC(=S)N1CCC(NC(=O)C23CC4CC(CC(C4)C2)C3)CC1,-4%,i,0%,0%,i,-4%
CC1CC2(C)Oc3ccccc3CC2C(C)C1CNCCCN(C)C (configuration not stated),6.5µM*,18µM*,7.3µM*,5.8µM*,15µM*,5.2µM*
O=C(NCC(c1cccnc1)N1CCN(c2ccccc2)CC1)C1CCCCC1 (configuration not stated),-3%,21µM*,-7%,0%,i,1%
